Measurements: PubChem BioAssay
Activity calls are given as the source filed them. Unless noted, the rule behind the calls is not given here.

Assays:
[1] = compound effects on lung adenocarcinoma cell viability – A549, calcein-AM fluorescence, 48 h, basal, profiling panel (AID 1162); settings: higher = more signal; note: test concentration not given here
[2] = compound effects on differentiated 3T3-L1 adipocyte viability – cell-based, 3T3-L1 adipocytes, calcein-AM fluorescence, 48 h, basal, profiling panel (AID 1163); settings: 3T3-L1 adipocytes viability, higher = more signal; note: test concentration not given here
[3] = compound effects on hepatocellular carcinoma cell viability – HepG2, calcein-AM fluorescence, 48 h, basal, profiling panel (AID 1164); settings: higher = more signal; note: test concentration not given here
[4] = compound effects on multiple myeloma cell viability – MM1S, calcein-AM fluorescence, 48 h, basal, profiling panel (AID 1165); settings: higher = more signal;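 note: viability of MM1S multiple myeloma cells under basal unstimulated conditions; test concentration not given here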
[5] = calcein-AM signal in unstimulated myeloma cells – cell-based, calcein-AM fluorescence, 48 h, PK04 Diversity Set, profiling panel (AID 1166); settings: RPMI8226 myeloma viability, higher = more signal;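 note: cells grown under basal conditions without added stimulus; test concentration not given here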
[6] = JC-1 mitochondrial signal, unstimulated HepG2 cells – cell-based, JC-1 fluorescence, 24 h, 100 nL compound, profiling panel (AID 1167); settings: HepG2 mitochondrial potential, higher = more signal; note: test concentration not given here
[7] = JC-1 mitochondrial signal, unstimulated adipocytes – cell-based, JC-1 fluorescence, 3T3-L1 adipocytes, 24 h, 100 nL compound, profiling panel (AID 1168); settings: JC-1 mitochondrial fluorescence, higher = more signal, called active from +8 up or from −8 down; note: test concentration not given here
[8] = JC-1 mitochondrial signal, unstimulated myeloma cells – cell-based, JC-1 fluorescence, RPMI8226, 24 h, 100 nL compound, profiling panel (AID 1169); settings: JC-1 mitochondrial potential fluorescence, higher = more signal; note: test concentration not given here
[9] = JC-1 mitochondrial signal, unstimulated MM1S myeloma – cell-based, JC-1 fluorescence, 24 h, 100 nL compound, profiling panel (AID 1170); settings: MM1S mitochondrial potential, higher = more signal; note: test concentration not given here
[10] = resazurin metabolic signal in A549 cells – cell-based, resazurin fluorescence, 24 h, PK04 Diversity Set, profiling panel (AID 1171); settings: A549 viability, higher = more signal, called active from +8 up or from −8 down; note: test concentration not given here
[11] = resazurin metabolic signal in HepG2 cells – cell-based, resazurin fluorescence, 24 h, PK04 Diversity Set, profiling panel (AID 1172); settings: HepG2 viability, higher = more signal; note: test concentration not given here
[12] = budding yeast growth changes without added modifier – OD600, strain BY4716, 24 h, basal condition, primary screen (AID 1173); settings: S. cerevisiae BY4716 growth, OD600, 24 h; higher = more signal, called active from +8 up or from −8 down
[13] = viability profiling in MM1S myeloma cells – cell-based, resazurin fluorescence, basal, 24 h, PK04 Diversity Set, profiling panel (AID 1174); settings: higher = more signal, called active from +8 up or from −8 down; note: test concentration not given here
[14] = target: Dihydroorotate dehydrogenase (quinone), mitochondrial (Plasmodium falciparum (isolate 3D7)) (UniProt Q08210); assay: inhibition of P. falciparum DHODH – biochemical, C-terminal His tag, absorbance 600 nm, primary screen (AID 1175); settings: PfDHODH enzyme, DCIP absorbance 600 nm; higher = more signal, called active from +8 up or from −8 down;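 note: recombinant parasite enzyme with a five histidine tag at its C terminus; test concentration not given here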
Chain of Dihydroorotate dehydrogenase (quinone), mitochondrial (Plasmodium falciparum (isolate 3D7)) (Q08210 whole entry, looked up): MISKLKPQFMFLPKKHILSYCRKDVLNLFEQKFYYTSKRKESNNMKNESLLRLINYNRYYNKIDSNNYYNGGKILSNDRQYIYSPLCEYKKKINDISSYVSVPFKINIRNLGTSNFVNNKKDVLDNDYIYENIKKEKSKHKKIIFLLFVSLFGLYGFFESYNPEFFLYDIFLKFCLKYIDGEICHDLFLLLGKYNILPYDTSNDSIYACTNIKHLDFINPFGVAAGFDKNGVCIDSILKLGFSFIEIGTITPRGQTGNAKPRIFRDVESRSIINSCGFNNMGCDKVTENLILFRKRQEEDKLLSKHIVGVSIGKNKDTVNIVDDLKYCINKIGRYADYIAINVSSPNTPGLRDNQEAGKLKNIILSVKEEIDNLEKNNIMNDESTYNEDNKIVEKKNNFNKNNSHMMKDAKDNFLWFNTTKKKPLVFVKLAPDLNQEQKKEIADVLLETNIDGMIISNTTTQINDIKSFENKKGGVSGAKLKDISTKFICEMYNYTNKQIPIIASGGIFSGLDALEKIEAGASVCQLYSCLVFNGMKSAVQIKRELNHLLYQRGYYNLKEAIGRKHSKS

[15] = inhibition of PAO1 biofilm formation – strain PAO1, LB-PBS medium, absorbance 600 nm, primary screen (AID 1176); note: test concentration not given here; settings: P. aeruginosa PAO1 growth/biofilm, A600, 12 h; higher = more signal
[16] = growth modulation of vineyard yeast isolate – strain RM11-1a, OD600, basal, 24 h, primary screen (AID 1177);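 note: cultures grown under basal conditions with no added stressor; test concentration not given here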; settings: S. cerevisiae RM11-1a growth, OD600, 24 h; higher = more signal, called active from +8 up or from −8 down
[17] = growth of efflux-deficient E. coli DRC39 – strain DRC39, OD650, 24 h, E. coli filamentation inducers, primary screen (AID 1178);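 note: growth measured as culture turbidity by optical density at 650 nm; test concentration not given here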; settings: E. coli DRC39 acrAB, higher = more signal, called active from +8 up or from −8 down
[18] = growth of efflux-deficient E. coli DRC39 – strain DRC39, OD650, 48 h, E. coli filamentation inducers, primary screen (AID 1179);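 note: screen aims at cell division blockers that make cells filament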; settings: E. coli DRC39 delta-acrAB growth, higher = more signal, called active from +8 up or from −8 down
[19] = viability profiling in RPMI8226 myeloma cells – cell-based, resazurin fluorescence, basal, 24 h, PK04 Diversity Set, profiling panel (AID 1180); settings: higher = more signal;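 note: RPMI8826 multiple myeloma cell line at 5000 cells per well; test concentration not given here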
[20] = target: E3 ubiquitin-protein ligase XIAP (Homo sapiens) (UniProt P98170); assay: small molecules binding XIAP protein – biophysical, small-molecule microarray, fluorescence 635 nm, primary screen (AID 1181); settings: higher = more signal;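 note: score merges 667 nm emission and signal to noise over triplicate slides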
Chain of E3 ubiquitin-protein ligase XIAP (Homo sapiens) (P98170 whole entry, looked up): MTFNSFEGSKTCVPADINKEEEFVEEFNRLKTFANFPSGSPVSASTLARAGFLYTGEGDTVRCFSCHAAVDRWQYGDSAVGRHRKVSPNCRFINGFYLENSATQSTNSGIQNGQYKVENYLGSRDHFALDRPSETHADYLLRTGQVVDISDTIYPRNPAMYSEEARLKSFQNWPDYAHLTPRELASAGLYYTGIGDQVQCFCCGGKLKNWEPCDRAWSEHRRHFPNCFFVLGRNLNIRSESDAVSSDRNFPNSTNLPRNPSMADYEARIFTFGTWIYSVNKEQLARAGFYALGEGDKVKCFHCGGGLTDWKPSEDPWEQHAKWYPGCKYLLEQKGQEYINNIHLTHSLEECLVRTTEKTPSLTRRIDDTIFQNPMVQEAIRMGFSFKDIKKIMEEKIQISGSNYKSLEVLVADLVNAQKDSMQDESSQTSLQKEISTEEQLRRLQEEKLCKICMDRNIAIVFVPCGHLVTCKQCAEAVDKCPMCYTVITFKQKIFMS

SMILES	z-score [1]	z-score [2]	z-score [3]	z-score [4]	z-score [5]	z-score [6]	z-score [7]	z-score [8]	z-score [9]	z-score [10]	z-score [11]	z-score [12]	z-score [13]	composite z-score [14]	z-score [15]	z-score [16]	z-score [17]	z-score [18]	z-score [19]	composite z-score [20]
C[N+](C)(C)CCCC[C@@H]1NC(=O)[C@H]2C[C@@H](C(=O)O)[C@@H](c3cccc(OCCO)c3)N2C1=O	0.244	-0.552	0.438	0.797	0.91	2.37	-0.448 (inactive)	-0.741	-0.631	-0.141 (inactive)	0.352	-1.32 (inactive)	0.644 (inactive)	0.16 (inactive)	0.0751 (inactive)	-0.625 (inactive)	0.406 (inactive)	0.871 (inactive)	0.773	0.353
O=C(NCC(F)(F)F)[C@@H]1c2ccccc2C(=O)N(Cc2ccccc2)[C@H]1c1ccc(CO)cc1	1.73	0.402	1.34	0.356	-0.407	2.14	1.2 (inactive)	0.0511	-0.657	0.176 (inactive)	-0.699	-0.0657 (inactive)	-0.294 (inactive)	-1.09 (inactive)	-0.0654 (inactive)	0.0566 (inactive)	0.126 (inactive)	0.606 (inactive)	0.368	-0.239
CCOC(=O)C=Cc1cccc(OC)c1O	-0.364	0.532	-0.834	0.408	-1.61	-0.94	0.151 (inactive)	-0.149	-1.25	-0.787 (inactive)	-0.537	-6.47 (inactive)	-0.649 (inactive)	-1.15 (inactive)	-2.06 (inactive)	-1.34 (inactive)	-0.597 (inactive)	-1.03 (inactive)	-1.07	0.0036
[N-]=[N+]=NCc1ccccc1C[C@]1(C(=O)NCC(O)CO)COC(c2ccc(OCCCO)cc2)=N1 (stereo not given in full)	-0.226	-0.314	0.0226	-1.02	-1.29	-0.727	-0.491 (inactive)	-1.26	-0.714	2.56 (inactive)	0.0117	-1.46 (inactive)	-2.31 (inactive)	0.0291 (inactive)	0.19 (inactive)	-0.325 (inactive)	-0.0949 (inactive)	0.0564 (inactive)	-0.902	-0.163
O=S(=O)(NCCCO)c1ccc(Br)cc1	0.819	-0.307	0.492	0.704	1.24	0.76	0.371 (inactive)	0.514	-0.722	-0.285 (inactive)	0.304	-0.476 (inactive)	0.261 (inactive)	-1.62 (inactive)	-0.236 (inactive)	-0.482 (inactive)	1.68 (inactive)	2.3 (inactive)	0.461	0.0441
C=CCC(OC(C)=O)[C@@H]1[C@@H](N(Cc2cc3ccccc3o2)C(=O)c2ccc(-c3ccccc3)cc2)c2cc(OCCCO)ccc2N1C(=O)Cc1ccc2ccccc2c1 (stereo not given in full)	0.809	0.778	1.48	0.372	-0.0122	1.64	-0.211 (inactive)	-0.0273	0.293	0.483 (inactive)	-0.795	0.692 (inactive)	0.548 (inactive)	0.22 (inactive)	0.0793 (inactive)	0.854 (inactive)	1.15 (inactive)	0.682 (inactive)	1.13	-0.239
C/C=C/[C@H](CCn1cc([C@H](O)c2ccccc2)nn1)[Si](C)(C)c1ccc(OC)cc1	-0.0186	-0.358	-0.689	-1.58	-1.43	-1.4	0.644 (inactive)	-0.569	-0.629	0.22 (inactive)	0.0881	-0.289 (inactive)	0.183 (inactive)	-0.393 (inactive)	0.626 (inactive)	0.15 (inactive)	0.265 (inactive)	-0.0867 (inactive)	-0.187	-0.0936
Cc1ccc(S[C@]2(C(=O)NCC(C)C)CC(=O)N(Cc3ccccc3)[C@@H]2c2ccc(CO)cc2)cc1	0.204	0.38	-0.056	-1.32	-0.152	-0.135	-0.239 (inactive)	0.205	0.435	1.23 (inactive)	0.408	-0.841 (inactive)	0.559 (inactive)	-0.586 (inactive)	0.525 (inactive)	-0.341 (inactive)	0.298 (inactive)	-0.667 (inactive)	0.505	0.104
NC(=O)[C@@]1(CCS(=O)(=O)c2ccccc2)N=C(c2ccc(OCCCO)cc2)O[C@H]1c1ccccc1	-0.291	0.957	-1.94	0.614	-1.13	-0.209	-0.219 (inactive)	0.634	-0.659	0.798 (inactive)	-0.0687	-1.38 (inactive)	0.837 (inactive)	-0.319 (inactive)	-0.73 (inactive)	-0.832 (inactive)	0.818 (inactive)	0.565 (inactive)	0.429	0.0097
